In the library only some 2.6% were active in any assay of this set; here they are far more common.
Nrf2 inh: Nrf2 pathway inhibition. A549 ARE-Fluc reporter, luciferase luminescence, 18-24 h. Potency, µM (series often up to 46 µM), inactives show at the top dose activity change, negative = inhibition, hits mostly inhibitors. 360,000 tested, 2.1% active; further: potency means the concentration at half of the fitted maximal effect; on the % scale 0 is the no-effect control and ±100 the full control effect; nearly all actives have a fitted effect of over 60% in size
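Reporter: ARE-Fluc in A549. Exposure: 18-24 h, 37 °C, 5% CO2, 5% FBS OPTI-MEM. Readouts: fluorescent cytotoxicity (CellTiter-Fluor), then luminescent Nrf2 signal after BugLite.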
CCT chaperon mod: changes cytosolic chaperonin activity | purified chaperonin ATPase assay, HTRF ADP detection, 30 min | activity change, % (test concentration not listed), hits read low | 360,000 tested, 0.3% active | AID 651819; in the data active means activity change below about -30%; further: on the % scale 0 is the no-effect control and ±100 the full control effect
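TRiC (40 or 20 nM final, by batch activity) in 30 mM Tris pH 7.4, 100 mM KCl, 5 mM MgCl2, 1 mM DTT was treated with compound at 76 uM single dose, then 10 uM ATP, 30 min at 37 °C. ADP was read by HTRF Transcreener.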
Nrf2 ARE act: activates Nrf2 signaling. AREc32 ARE-luciferase reporter (MCF7-derived line), luminescence, 24 h. Potency, µM (titrated, usually from 46.1 µM), for the others: at the highest dose activation, most hits filed as activators. 410,000 tested, 0.31% active. AID 624171; further: potency means the concentration at half of the fitted maximal effect; % of control where 0% means no effect; nearly all actives have a fitted effect of over 65% in size
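Each well held 1000 AREc32 cells, which were incubated with compound for 24 hr at 37 deg C after overnight attachment, and ARE reporter activity was quantified by firefly luciferase luminescence.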
A-T KAP1 phos: potential ataxia-telangiectasia treatments restoring KAP-1 phosphorylation; AID 485349; 320,000 tested, 0.19% active; F2112 A-T fibroblasts, KAP-1 phosphorylation AlphaLISA; neocarzinostatin DNA damage 30 min before lysis; Potency, µM (top dose mostly 57.5 µM), inactives show at the highest dose activation, actives largely listed as activators; further: potency means the concentration at half of the fitted maximal effect; % of control where 0% means no effect; nearly all actives have a fitted effect of over 45% in size
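ATM-like activity read as KAP-1 phosphorylation via AlphaLISA donor/acceptor antibody pairs after lysis and 6 hr at 25C. Cells were ATM-null patient fibroblasts (F2112, hTERT), dosed 60 min, then exposed to the DSB inducer NCS for 30 min.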
TCR act: activators of T cell receptors | primary human leukocytes, anti-CD3, IL-2 HTRF, 48 h | Potency, µM (titrated, usually from 9.22 µM), inactives show at the top dose activation of IL-2 secretion, most hits filed as activators | 330,000 tested, under 10 active | AID 504894; further: % of control where 0% means no effect
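48 hr co-incubation of compounds, a-CD3 beads and primary human leukocytes; IL-2 quantified homogeneously by HTRF with anti-IL-2 K and d2 conjugates.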
A549 viability: kills or reduces viability of A549 cells in Nrf2 counter-screen; Potency, µM (doses to about 46 µM), without a hit: top-dose activity change, negative = cytotoxicity, most hits filed as inhibitors; 390,000 tested, 0.16% active; A549 ARE-Fluc cells, CellTiter-Fluor viability, 18-24 h; further: potency means the concentration at half of the fitted maximal effect; on the % scale 0 is the no-effect control and ±100 the full control effect
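A549 ARE_Fluc cells in 5% FBS OPTI-MEM were exposed to compounds in concentration-response for 18-24 h at 37 deg C. Viability was read by CellTiter-Fluor fluorescence (Ex 405/Em 525) after 30 min, before the luciferase read.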
* = called active by the depositor; ? = inconclusive; / = no result shown; [ ] = dose if it differs, or a comment. Unless noted, the call rests on the fitted dose curve; in most records, active means well fitted curve in the direction sought with a large enough effect; inconclusive means small, poorly fitted or top-dose-only effect, or another doubt; inactive means no such curve, though single readings can be large; an effect the other way counts as inactive or inconclusive.

SMILES | Nrf2 inh | CCT chaperon mod | Nrf2 ARE act | A-T KAP1 phos | TCR act | A549 viability
COc1cc(F)cc(F)c1[S+](=O)([O-])N1CCN([S+](=O)([O-])c2ccc3c(c2)OCCO3)CC1 | 8% | / | / | / | / | -5%
O=C(Nc1nc2cc3c(cc2s1)OCCO3)c1ccc([N+](=O)[O-])o1 | 19% | 1 | 7.1µM* | 13% | -2% | -4%
CCOC(=O)c1c(C)nc2c(c1-c1ccccc1)C(=O)c1ccccc1-2 | 13µM* | 0 | -1% | 12% | -9% | -19%
Cc1ccc(-n2nc(C(=O)Nc3ccc(C)c(F)c3)c3c4ccccc4n(C)c3c2=O)cc1 | 15% | / | 3% | / | / | 4%
CCCCC(OC(=O)CNC(=O)c1ccccc1)C(=O)Nc1cc(C(F)(F)F)ccc1Cl (stereo not given) | ? | / | / | / | / | 8%
Cc1ccc(NC(=O)Cn2c(O)c(N=NC(N)=S)c3ccccc32)cc1 | -18% | 1 | 3% | -9% | -7% | ?
O=C(COc1ccc(C(=S)N2CCCC2)cc1)Nc1ccccc1C(F)(F)F | 23µM* | -1 | 3% | 3% | / | ?
Cc1ccccc1Cn1ccn(-c2ccc(F)c(F)c2)c(=O)c1=O | -9% | / | 1% | / | / | -2%
COc1ccc(-n2c(C)cc(C(=O)NC3CCCCC3)c2C)cc1 | ? | 1 | 18µM* | -2% | / | -8%
Cc1ccc(NC(=S)NCC2CCCO2)c(OC(F)F)c1 (stereo not given) | 1% | 2 | -1% | 1% | 2%[46.1 µM] | 1%
Cc1n[nH]c(C)c1S(=O)(=O)N(CC(=O)NCc1ccccc1Cl)c1ccc(C(C)C)cc1 | ? | / | -2% | / | / | -4%
COc1cccc(CNC(=O)CSc2c3c(nc4ccc(Cl)cc24)CCCC3)c1OC | ? | / | 13µM* | / | / | -20%
Cn1c(=O)n(C)c2cc(S(=O)(=O)Nc3ccccc3)ccc21 | 23µM* | 1 | 5% | 0% | -2% | -7%
COc1cc(OC)c2ccc(=O)oc2c1C(CCN1CCCC(C)C1)c1ccc2c(c1)OCO2 (stereo not given) | 14% | -1 | 6% | -16% | -3% | 16µM*
O=C(c1cccc(F)c1)N1CCN(c2cc(N3CCCCC3)c(F)cc2[N+](=O)[O-])CC1 | 21µM* | -2 | 0% | -11% | 3% | ?
CC#CCN1c2ccccc2[C@]23C[C@@H](C(=O)OC)N(C(=O)c4cc(C)oc4C)C2=NC(C(=O)OC)=C(C(=O)OC)[C@H]13 | 16µM* | -5 | 0% | -3% | 5% | -15%
COc1cccc(C2C(C(=O)Nc3ccccc3)=C(C)Nc3nc(-c4ccccc4)nn32)c1OC (stereo not given) | 18µM* | / | -1% | / | / | -25%
NNc1nc(-c2ccccc2)cc(-c2ccccc2)n1 | 9.2µM* | 0 | -1% | 15% | 3% | -3%
C=CCNC(=O)C(=O)NCCOc1ccccc1Cl | -3% | 1 | 0% | 11% | -5%[46.1 µM] | -12%
CCOc1ccc(CC(=O)Nc2c(C(=O)c3ccccc3)oc3ccc(OC)cc23)cc1OCC | 16% | / | -1% | / | / | -4%
C(=C1c2ccccc2-c2ccccc21)c1ccncc1 | ? | 0 | 7% | / | 2% | -19%
CCCN1CCN(C(=O)Cn2nc(C)n3c(cc4sccc43)c2=O)CC1 | 5% | 0 | 1% | 3% | -3% | 13%
Cc1cc(C)c(NC(=O)c2ccc(CN3CCc4ccccc4C3)cc2)c(C)c1 | 23µM* | -6 | 3% | 0% | 12% | ?
O=C(N/N=C/c1ccc[nH]1)c1ccc(COc2cccc3cccnc23)cc1 | ? | -2 | 0% | 1% | -1% | 7.3µM*
Cc1cc(C)n(C(C)CC(=O)NCc2ccccc2C)n1 (stereo not given) | ? | / | 0% | / | / | -1%
Cc1ccc(NC(=O)NC(C)c2c(-n3cccc3)sc(C)c2C)cc1F (stereo not given) | 23µM* | / | 0% | / | / | ?
COC(=O)c1ccc(-c2csc(NC(=O)c3ccc(S(=O)(=O)N4CCc5ccccc5C4)cc3)n2)cc1 | 6% | 0 | -1% | -1% | 4%[46.1 µM] | 11%
O=c1cc(-c2ccccc2)oc2cccc(O)c12 | 4% | 2 | ? | / | -8% | 3%

From PubChem BioAssay
